Vaccinia Venus = inhibitors of vaccinia virus (Venus reporter); Vaccinia virus Venus reporter expression, fluorescence; Potency, µM (doses to about 36.5 µM), for inactives: top-dose activity change, negative = inhibition, hits mostly inhibitors; 330,000 compounds, 0.46% hits; AID 720580; calls by dose curve; tested in A549 cells; further: potency means the concentration at half of the fitted maximal effect; nearly all actives have a fitted effect of over 30% in size
Vaccinia mCherry = inhibitors of vaccinia virus infection (mCherry reporter signal). 310,000 compounds, 0.63% hits. Vaccinia virus mCherry reporter infection, fluorescence. AID 720579. Potency, µM (highest dose often 36.5 µM), inactives show at the top dose activity change, negative = inhibition, most hits filed as inhibitors; calls by dose curve; tested in A549 cells; further: potency means the concentration at half of the fitted maximal effect; nearly all actives have a fitted effect of over 35% in size
FMDV inh = blocks foot and mouth disease virus; FMDV antiviral cell-based qHTS; Potency, µM (titrated, usually from 57.9 µM), for the others: at the top dose activity change, negative = inhibition, most hits filed as inhibitors; 410,000 compounds, 1.2% hits; calls by dose curve; tested in HEK293T cells; further: read-out not given here; potency means the concentration at half of the fitted maximal effect; nearly all actives have a fitted effect of over 45% in size
HCV inh = inhibitors of hepatitis C virus infection. Potency, µM (doses to about 41.8 µM), inactives show at the highest dose activity change, negative = inhibition, most hits filed as inhibitors. 340,000 compounds, 3.4% hits. AID 651820. Huh7.5.1 HCVcc-Cre infection, luciferase reporter, 44 h; further: potency means the concentration at half of the fitted maximal effect
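Reporter virus HCVcc-Cre (~0.5 moi) infects cells exposed to compound; seeding density 1,000 cells/well with 4 h settling beforehand. Luminescence, 15 sec read, taken 44 h post-infection following a 15 min RT substrate incubation.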
Sm TGR block = S. mansoni TGR enzyme inhibition. Q962Y6. purified TGR, DTNB reduction, TNB absorbance 405 nm. Potency, µM (titrated, usually from 114 µM), for inactives: at the highest dose activity change, negative = inhibition, usual class: inhibitors. 360,000 compounds, 3% hits. AID 485364; further: potency means the concentration at half of the fitted maximal effect; nearly all actives have a fitted effect of over 60% in size
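TGR 20 nM + NADPH 100 uM (dispensed conc.), cpd preinc 15 min RT; start with NADPH (500 uM addition) then DTNB (15 mM addition). Kinetic TNB absorbance, 405 nm filter. Four-parameter Hill fit across titration.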
HCMV inh = human cytomegalovirus inhibition | 410,000 compounds, 4.5% hits | activity change, negative = inhibition, % at 57.5 µM | HFF cells, HCMV-luciferase reporter, 72 h; hits give low values | AID 1259415; in the data active means activity change below about -60%; inconclusive means no clear call, values can overlap the other calls; inactive means above about -39%
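Two compound doses tested in HFFs infected with HCMV-luciferase, MOI 1 PFU/cell, 72 h at 37C. Lysate luminescence read with OneGlo; data normalized against buffer-only and 10uM Salinomycin inhibitor controls.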
* hit, by the source's call; i = inactive; u = inconclusive; x = no result shown; [ ] = remark or other dose. In the library only some 9.3% were active in any assay of this set; here they are far more common. Unless noted, the call rests on the fitted dose curve; in most records, active means well fitted curve in the direction sought with a large enough effect; inconclusive means small, poorly fitted or top-dose-only effect, or another doubt; inactive means no such curve, though single readings can be large; an effect the other way counts as inactive or inconclusive. On the % scale 0 is the no-effect control and ±100 the full control effect.

SMILES	Vaccinia Venus	Vaccinia mCherry	FMDV inh	HCV inh	Sm TGR block	HCMV inh
COc1cc(NS(=O)(=O)c2ccc3c(c2)CC(=O)N3)cc(OC)c1OC	-16%	-16%	27%	x	7%	-2
COc1cc(S(=O)(=O)NCc2ccncc2)c(OC)cc1Cl	-8%	-3%	42%	u	6%	-79*
CC1=C(C)C(OCCCl)N(c2cc(O)c(Cl)cc2F)C1=O (stereo unspecified)	-2%	-12%	-21%	16%	-33%	-28
CCOc1ccccc1C(=O)Nc1cc2c(cc1N1CCCC1)n(CC)c(=O)n2CC	x	x	u	u	-4%	-35
O=C(NCC1COc2ccccc2O1)c1ccc(Cl)c(S(=O)(=O)N2CCCC2)c1 (stereo unspecified)	x	x	-22%	u	-2%	-69*
COc1ccc(NC(=O)[C@@H]2CC=C[C@@H]3CCN(C4CC4)C(=O)[C@@H]32)cc1	-7%	i	x	x	x	x
O=C(NCc1cccnc1)C1CCN(S(=O)(=O)c2cc([N+](=O)[O-])ccc2Cl)CC1	u	14µM*	u	10%	x	-29
COc1ccccc1NC(=O)c1ccc(NC(=O)c2ccco2)cc1	-6%	13%	2%	-11%	-14%	u
COc1ccc(Cl)cc1C(=O)Nc1ccc2nc(Nc3cccc(Cl)c3)cc(C)c2c1	-8%	-11%	u	x	-2%	u
COc1ccc(N(CC(=O)N/N=C/c2ccco2)S(=O)(=O)c2ccccc2)cc1	-17%	-2%	x	3%	28µM*	-22
Cc1nnc(SCCC(C)C)[nH]c1=O	u	-17%	-7%	3%	-25%	-11
COc1ccc(NC(=O)Cn2c(=O)n(-c3ccc(CC(=O)NCc4ccco4)cc3)c(=O)c3ccccc32)cc1	-2%[7.34 µM]	-6%[7.34 µM]	-11%	u	-2%	-63*
Nc1cc(-c2cccc(F)c2)nn1S(=O)(=O)c1cccc2nsnc12	u	i	-2%	-3%	6%	-101*
Cc1ccc(C[n+]2c(-c3ccc(C)cc3)cc(-c3ccc(C)cc3)cc2-c2ccc(C)cc2)cc1	3.5µM*	u	u	2.2µM*	-5%	x
COC(=O)c1cc(NC(=O)c2cccc(F)c2)cc(C(=O)OC)c1	-8%	i	-13%	u	3%	38
CCc1ncc(CN2CCC(C(=O)Nc3cccc(-c4cscn4)c3)CC2)cn1	-30%	-19%	u	u	-22%	11
CN1CCO/C1=C(\C(Cl)=C(Cl)Cl)[N+](=O)[O-]	-3%	-6%	8%	7%	32µM*	16
Cc1cccc(-c2cc(N3CCCN(C)CC3)n3nccc3n2)c1	9%	-14%	-24%	x	x	-16
Cc1ccc(N/N=C(\Cc2nc3ccccc3[nH]2)c2ccccc2)cc1	u	u	27%	u	40µM*	x
Cc1ccc(Cl)cc1NC(=O)CSCc1cnn(-c2ccccc2)c1-n1cccc1	-6%	-17%	-9%	x	-2%	-16
O=C(Nc1ccc2nc(C3CC3)n(Cc3ccc(F)cc3)c(=O)c2c1)c1ccco1	u	u	-20%	22µM*	1%	-69*
COCCN(C(=O)c1csnn1)C(C(=O)NC1CCCCC1)c1ccc(Cl)cc1 (stereo unspecified)	-16%	i	12%	2%	-11%	-99*
CC1CCN(c2nc3c(c(=O)[nH]c(=O)n3C)n2CC(C)CSc2nnnn2-c2ccccc2)CC1 (stereo unspecified)	-10%	i	-20%	5%	4%	u
COc1ccc(CC(=O)Nc2cc(S(=O)(=O)Nc3ccc(OC)cc3)ccc2OC)cc1	x	x	-24%	13µM*	x	u
CCN1C(=O)CC(N2CCC(Nc3ccc(F)cc3)CC2)C1=O (stereo unspecified)	-25%	x	-8%	-7%	-11%	-32
SMILES	Vaccinia Venus	Vaccinia mCherry	FMDV inh	HCV inh	Sm TGR block	HCMV inh
CCOC(=O)c1ccccc1NC(=O)COC(=O)c1cc([N+](=O)[O-])ccc1N1CCOCC1	-26%	i	u	2.2µM*	3%	-17
C1CCC(c2nn3c(-c4n[nH]c5c4CCC5)nnc3s2)CC1	u	u	u	-16%	0%	-24
CCOC(=O)c1sc2nc(CC(=O)OC)nc(NCc3ccc(Cl)cc3)c2c1C	x	x	-29%	5.6µM*	-6%	-107*
O=C(c1ccc(Cn2c(=S)[nH]c3ccccc3c2=O)cc1)N1CCN(c2ccccn2)CC1	u	-24%	u	11µM*	-1%	-65*
COc1cc(-c2nc(Cc3ccccc3Cl)no2)cc(OC)c1OC	x	x	34%	u	0%	-7
CCN(C(=O)Cn1c(=O)n(-c2cc(OC)c(OC)c(OC)c2)c(=O)c2ccccc21)c1cccc(C)c1	-9%	-12%	2%	14%	-3%	2
Fc1ccc2cc(CCO[C@H]3CCCCO3)ncc2c1	-3%	-8%	-10%	-3%	x	60
O=C(CNC(=O)c1ccc(F)cc1)NCc1ccc(S(=O)(=O)N2CCOCC2)cc1	-3%	-11%	-6%	-15%	89µM*	-15
COc1ccc2nc(C)c3c(c2c1)OC(C)C3 (stereo unspecified)	-11%	x	-13%	-18%	-1%	-15
COCCNc1nc(NCc2ccc(NC(C)=O)cc2)c2sc(-c3ccccc3)cc2n1	11µM*	u	-7%	x	x	-98*
Cc1nc2ccccc2n1CCc1nc2c3ccccc3nc(SCC(=O)NCc3ccco3)n2n1	x	x	u	u	u	-62*
O=C(CSc1ccc(-c2ccccn2)nn1)NC1CCCC1	11%	9%	19%	-2%	6%	-12
Cc1ccc(Cl)cc1N1C(=O)CC(Sc2ncccn2)C1=O (stereo unspecified)	x	x	2%	6%	25µM*	7
O=C(C1=C(O)C(=O)N(Cc2ccco2)C1c1cccnc1)c1cc2ccccc2o1 (stereo unspecified)	0%	x	-24%	-7%	25µM*	0
CCOC(=O)c1ccc(N2C(=O)CC(N3CCCC(C)C3)C2=O)cc1 (stereo unspecified)	x	x	-17%	14%	25µM*	7
CC(=O)C(Cc1ccccc1)NC(=O)CCl (stereo unspecified)	x	x	-15%	-4%	u	u
O=C(COC(=O)/C=C/c1cccc(Cl)c1)Nc1ccc2[nH]c(=O)[nH]c2c1	-9%	-13%	-8%	7%	-11%	-36
CC(C)c1cc(CNC(=O)c2ccc(OC3CCN(Cc4ccccn4)CC3)cc2)on1	x	x	-26%	-1%	u	-25
O=C1OC(OC2CCCCC2)(c2ccccc2)c2ccccc21 (stereo unspecified)	-17%	-9%	-15%	x	-11%	u
CS(=O)(=O)c1ccc(Cl)c(NC(=O)C2CC(=O)N(Cc3ccccc3)C2)c1 (stereo unspecified)	x	x	-21%	6%	3%	21
